CHT block: human CHT choline transport inhibition; B-score at 10 µM; 310,000 compounds, 0.86% hits; Q9GZV3; CHT-expressing cells, membrane potential dye, choline response; stronger effect = lower value; AID 488975;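 active = B-score over 3 SD under the library average, and starting fluorescence ratio not unusually high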;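 note: choline stimulus applied at its EC90 after an EC20 pre-addition; B-score computed on integrated fluorescence ratio after choline addition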
ANO1 activ: activates or potentiates the mouse TMEM16A chloride channel | HEK293 TMEM16A/YFP-H148Q/I152L, iodide quench fluorescence; stronger effect = lower value | AID 623877 | 340,000 compounds, 0.3% hits | Q8BHY3 | B-score at 10 µM;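 active = fluorescence-ratio B-score plate-corrected deviation score at least 3 library SD below zero, with starting fluorescence score within 5 deviations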;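 note: channel opened by trigger with iodide after compound preincubation; score built on the fluorescence ratio of max minus min over baseline; more negative score means more quench and so TMEM16A activation or potentiation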
Target sequence (Q8BHY3 whole entry, looked up): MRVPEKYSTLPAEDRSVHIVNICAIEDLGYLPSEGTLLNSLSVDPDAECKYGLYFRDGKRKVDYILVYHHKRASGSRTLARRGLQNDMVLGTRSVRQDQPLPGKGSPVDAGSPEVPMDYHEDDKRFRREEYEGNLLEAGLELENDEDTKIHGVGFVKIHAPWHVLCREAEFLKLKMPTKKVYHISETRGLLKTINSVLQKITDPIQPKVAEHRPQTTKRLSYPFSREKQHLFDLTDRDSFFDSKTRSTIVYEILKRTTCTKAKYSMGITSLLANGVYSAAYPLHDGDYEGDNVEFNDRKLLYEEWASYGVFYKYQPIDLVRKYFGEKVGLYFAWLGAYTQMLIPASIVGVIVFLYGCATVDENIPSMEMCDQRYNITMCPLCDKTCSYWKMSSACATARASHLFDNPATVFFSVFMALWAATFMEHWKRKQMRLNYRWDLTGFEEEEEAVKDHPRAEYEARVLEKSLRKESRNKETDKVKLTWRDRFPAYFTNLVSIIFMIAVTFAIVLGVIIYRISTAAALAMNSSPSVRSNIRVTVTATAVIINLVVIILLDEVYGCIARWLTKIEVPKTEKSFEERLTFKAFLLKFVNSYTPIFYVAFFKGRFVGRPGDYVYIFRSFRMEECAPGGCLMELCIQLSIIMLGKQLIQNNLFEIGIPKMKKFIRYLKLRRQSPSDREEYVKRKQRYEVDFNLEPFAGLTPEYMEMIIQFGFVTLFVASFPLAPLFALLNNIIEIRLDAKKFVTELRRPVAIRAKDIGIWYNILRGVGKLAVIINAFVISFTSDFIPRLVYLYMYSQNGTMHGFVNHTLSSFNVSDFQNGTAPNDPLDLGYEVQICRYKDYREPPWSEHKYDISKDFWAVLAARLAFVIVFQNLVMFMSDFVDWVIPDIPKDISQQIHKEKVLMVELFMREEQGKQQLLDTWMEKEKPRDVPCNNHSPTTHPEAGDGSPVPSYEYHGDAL
CHT PAM: allosteric activators of human choline transporter CHT; CHT-expressing cells, membrane potential dye, choline EC20; stronger effect = higher value; LV-AA mutant CHT in HEK293 cells; Q9GZV3; 310,000 compounds, 0.49% hits; B-score at 10 µM;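 active = initial fluorescence not abnormally high and integrated response B-score, plate-corrected, over 3 SD above library mean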
ANO1 block: blocks the mouse calcium-activated chloride channel TMEM16A. Q8BHY3. HEK293 TMEM16A/YFP iodide influx fluorescence, ionomycin. normalized B-score (activity score, 25-100; higher = stronger inhibition) at 10 µM. 310,000 compounds, 1.2% hits;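 active = ratio plate-corrected score three or more library SD toward inhibition, starting fluorescence score within five deviations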;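 note: score derived from kinetic fluorescence span divided by baseline fluorescence per well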
* = called active by the depositor. Compounds with a hit are over-represented: about 2.4% of the library has one in this group of screens.

How did Cc1cccc(C)c1NC(=O)c1cccn(Cc2ccc3c(c2)OC(F)(F)O3)c1=O do in these assays?
CHT block: inactive; ANO1 activ: inactive; CHT PAM: inactive; ANO1 block: 25*

How did CCc1nn(CC(=O)N2CCC3(CC2)OCCO3)c(=O)c2cc3ccccc3n12 do in these assays?
CHT block: inactive; ANO1 activ: inactive; CHT PAM: inactive; ANO1 block: inactive

What do the screens show for `CCCCCc1nc2c(c(=O)c3ccccc3n2C)c(=O)n1C1CCCCCC1`?
CHT block: inactive; ANO1 activ: -11*; CHT PAM: inactive; ANO1 block: inactive

Results for Cc1cc(NCCN)nc2ccccc12 ?
CHT block: inactive; ANO1 activ: inactive; CHT PAM: 11*; ANO1 block: inactive

How did O=C(Cn1ncc2c3ccccc3n(Cc3ccccc3F)c2c1=O)N1CCC2(CC1)OCCO2 do in these assays?
CHT block: inactive; ANO1 activ: -21*; CHT PAM: inactive; ANO1 block: inactive

What do the screens show for `CCOC(=O)c1cccc(-[n+]2c(-c3ccccc3)cc(-c3ccccc3)cc2-c2ccccc2)c1`?
CHT block: inactive; ANO1 activ: -5.6*; CHT PAM: inactive; ANO1 block: inactive

Results for COc1cccc(/C=C2\N=C(c3cncc(Br)c3)OC2=O)c1 ?
CHT block: inactive; ANO1 activ: inactive; CHT PAM: inactive; ANO1 block: inactive

Results for O=c1[nH]c(=O)n(CCC2=CCCCC2)c(O)c1C=NCCN1CCNCC1 ?
CHT block: inactive; ANO1 activ: inactive; CHT PAM: inactive; ANO1 block: inactive

Results for CC[C@H]1C2C[C@H]3[C@@H]4N(C)c5ccccc5C45C[C@H](C2[C@H]5O)N3[C@@H]1O (stereo not given in full) ?
CHT block: inactive; ANO1 activ: inactive; CHT PAM: inactive; ANO1 block: 100*

What do the screens show for `O=[N+]([O-])c1ccc(N2CCCCC2)c2ncccc12`?
CHT block: inactive; ANO1 activ: inactive; CHT PAM: inactive; ANO1 block: inactive

What do the screens show for `S=P(NCCSCc1ccccc1)(N1CC1)N1CC1`?
ANO1 activ: inactive

Results for CN1CCc2nc3sc(C(=O)NC4CC4)c(N)c3cc2C1 ?
CHT block: inactive; ANO1 activ: inactive; CHT PAM: inactive; ANO1 block: inactive

How did COc1cc(/C=C/c2nc3ccccc3c(=O)n2-c2cccc(O)c2)ccc1O do in these assays?
CHT block: inactive; ANO1 activ: -5.2*; CHT PAM: inactive; ANO1 block: inactive

How did c1ccc(-c2cc(-c3ccccc3)[n+](-c3ccccc3)c(-c3ccccc3)c2)cc1 do in these assays?
CHT block: inactive; ANO1 activ: inactive; CHT PAM: inactive; ANO1 block: 25*

Results for Cc1ccc(-n2c(O)c(C=NCc3ccco3)c(=O)[nH]c2=S)cc1C ?
CHT block: inactive; ANO1 activ: inactive; CHT PAM: inactive; ANO1 block: inactive

Results for Cc1cc(=O)oc2cc(OCC(=O)N3CCN(C(C)c4ccccc4)CC3)c(Cl)cc12 (stereo not given) ?
ANO1 activ: -42*

Results for Cc1ccc(-c2cc(-c3ccccc3)cc(-c3ccccc3)[n+]2-c2ccccc2)cc1 ?
CHT block: inactive; ANO1 activ: inactive; CHT PAM: inactive; ANO1 block: 100*

Results for O=[N+]([O-])c1cc(Cl)c(O)c(-[n+]2c(-c3ccccc3)cc(-c3ccccc3)cc2-c2ccccc2)c1 ?
CHT block: inactive; ANO1 activ: inactive; CHT PAM: inactive; ANO1 block: inactive

How did CCOc1cccc(=NC2CCCCC2)c2c(C)n(C)c(C)c12 do in these assays?
CHT block: inactive; ANO1 activ: inactive; CHT PAM: inactive; ANO1 block: 100*

How did O=[N+]([O-])c1ccc(N2CCNCC2)cc1NC1CC1 do in these assays?
CHT block: inactive; CHT PAM: 6.4*; ANO1 block: inactive

What do the screens show for `O=c1[nH]c(O)c(C=Nc2ccccc2Oc2ccccc2)c(=O)[nH]1`?
CHT block: inactive; ANO1 activ: inactive; CHT PAM: inactive; ANO1 block: inactive

Results for CCOc1ccc(-c2c(C)n(-c3ccc(OCC)cc3)c3[n+]2CCCCC3)cc1 ?
CHT block: inactive; ANO1 activ: inactive; CHT PAM: inactive; ANO1 block: 25*

How did CCCC1C(C#N)=C(N)Oc2c1c(=O)oc1ccccc21 (stereo not given) do in these assays?
CHT block: inactive; ANO1 activ: inactive; CHT PAM: inactive; ANO1 block: inactive

What do the screens show for `CC1=NN(Cc2c[nH]c3ccccc23)C(C)(C)C1`?
CHT block: inactive; ANO1 activ: inactive; CHT PAM: inactive; ANO1 block: inactive

What do the screens show for `O=[N+]([O-])c1ccc(N2CC2)c([N+](=O)[O-])c1`?
ANO1 activ: inactive

Results for CN1C(=O)COc2c(C(=O)NC3CN4CCC3CC4)cc(Cl)cc21 (stereo not given) ?
CHT block: inactive; CHT PAM: 8.9*; ANO1 block: inactive

How did CN(C)C(=O)Oc1ccc(OCc2nc3ccccc3[nH]2)cc1 do in these assays?
CHT block: inactive; ANO1 activ: inactive; CHT PAM: inactive; ANO1 block: inactive

How did CCN(CC)C(=O)c1ccc(NC(=O)c2cccc(S(=O)(=O)N3CCN(Cc4ccccc4)CC3)c2)cc1 do in these assays?
CHT block: inactive; ANO1 activ: inactive; CHT PAM: inactive; ANO1 block: 25*

Results for Cc1ccc2c(c1)C1CN(C)CCC1N2C(=O)/C(C#N)=C/c1ccc2c(c1)OCO2 (stereo not given) ?
CHT block: inactive; ANO1 activ: inactive; CHT PAM: inactive; ANO1 block: inactive

Results for CC/C(=C\C=C\[C@@H]1C=C[C@@H]2CCC[C@H]2[C@@H]1C(=O)c1ccc[nH]1)[C@@H]1O[C@@H]([C@@H](C)C(=O)O)CC[C@@H]1C ?
CHT block: -5.5*; CHT PAM: inactive; ANO1 block: 100*

What do the screens show for `Cn1ncnc2c(=O)n(C)c(=O)nc1-2`?
CHT block: inactive; ANO1 activ: inactive; CHT PAM: inactive; ANO1 block: 25*

Results for COc1cc(/C=C/c2nc3ccccc3c(=O)n2-c2ccccc2O)ccc1O ?
CHT block: inactive; ANO1 activ: inactive; CHT PAM: inactive; ANO1 block: inactive

How did CCNc1cc(N2CCNCC2)ccc1[N+](=O)[O-] do in these assays?
CHT block: inactive; CHT PAM: 7.3*; ANO1 block: inactive

Results for CCCC(C)C1C(C#N)=C(N)Oc2c1c(=O)oc1ccccc21 (stereo not given) ?
CHT block: inactive; ANO1 activ: inactive; CHT PAM: inactive; ANO1 block: 100*

Results for O=C1CN(O)C(c2ccccc2Cl)=c2cc(Br)ccc2=N1 ?
CHT block: inactive; ANO1 activ: inactive; CHT PAM: inactive; ANO1 block: inactive

What do the screens show for `O=C(CNC(=O)c1ccc(Br)cc1)Nc1ccc(Br)cc1C(=O)c1ccccc1`?
CHT block: inactive; ANO1 activ: inactive; CHT PAM: inactive; ANO1 block: inactive

Screening results as filed in PubChem.
